± gives the standard deviation of the averaged measurements.
Tests used:
Test in all cases: cell viability (% of vehicle); higher = less cytotoxic
HCI01 [1] = cells of a triple-negative basal-like breast cancer xenograft; conditions: 10 µM; 72 h
HCI03 = cells of an ER-positive luminal breast cancer xenograft; conditions: 10 µM; 72 h
HCI09 = cells of a triple-negative luminal androgen receptor type breast cancer xenograft; conditions: 10 µM; 72 h
HCI11 = cells of an ER-positive luminal breast cancer xenograft; conditions: 10 µM; 72 h
HCI13 = cells of an ER-positive luminal breast cancer xenograft; conditions: 10 µM; 72 h
HCI16 = cells of a triple-negative basal-like breast cancer xenograft; conditions: 10 µM; 72 h
UCD52 [2] = cells of a triple-negative basal-like breast cancer xenograft; conditions: 10 µM; 72 h
WHIM2 [3] = cells of a triple-negative basal-like breast cancer xenograft; conditions: 10 µM; 72 h
HCI01 [4] = conditions: 1 µM; 72 h
UCD52 [5] = conditions: 1 µM; 72 h
WHIM30 [6] = cells of a triple-negative basal-like breast cancer xenograft; conditions: 1 µM; 72 h
WHIM30 [7] = conditions: 10 µM; 72 h
WHIM2 [8] = conditions: 1 µM; 72 h

| Structure (SMILES) | cell viability (HCI01 [1]) | cell viability (HCI03) | cell viability (HCI09) | cell viability (HCI11) | cell viability (HCI13) | cell viability (HCI16) | cell viability (UCD52 [2]) | cell viability (WHIM2 [3]) | cell viability (HCI01 [4]) | cell viability (UCD52 [5]) | cell viability (WHIM30 [6]) | cell viability (WHIM30 [7]) | cell viability (WHIM2 [8]) |
| --- | --- | --- | --- | --- | --- | --- | --- | --- | --- | --- | --- | --- | --- |
| CS(=O)(=O)CCNCc1ccc(-c2ccc3ncnc(Nc4ccc(OCc5cccc(F)c5)c(Cl)c4)c3c2)o1 [Lapatinib] | 112 ± 63 | 45.4 | 39.3 ± 17 | 98.8 | 42.2 ± 0.47 | 168 | 51.2 ± 3.6 | 40.7 ± 5.3 |  |  |  |  |  |
| CC(=O)NC1C(N=C(N)N)C=C(C(=O)O)OC1C(O)C(O)CO (configuration not stated) [Zanamivir] | 82.4 ± 58 | 156 | 96 ± 12 | 90.8 | 108 ± 2.3 | 113 | 90.4 ± 1.5 | 106 ± 31 |  |  |  |  |  |
| CCCNC(C)C(=O)Nc1ccccc1C (configuration not stated) [Prilocaine] | 77.2 ± 50 | 145 | 102 ± 1.6 | 92 | 119.7 ± 0.81 | 108 | 79.7 ± 1.1 | 98.7 ± 19 |  |  |  |  |  |
| CCCSc1ccc2nc(NC(=O)OC)[nH]c2c1 [Albendazole] | 166 ± 38 | 131 | 172 ± 35 | 93.6 | 127 ± 10 | 160 | 95.4 ± 25 | 123 ± 28 |  |  |  |  |  |
| CC1(COc2ccc3c(c2)ncn3-c2ccc3cccc(N4CCC(N)CC4)c3n2)COC1 | 41.1 ± 22 |  | 12.7 ± 2.4 |  | 26.6 ± 24 |  | 34 ± 9.8 | 35 ± 13 | 97.6 | 138 | 71.3 | 60.3 ± 3.4 |  |
| CC[C@@]1(O)C(=O)OCc2c1cc1n(c2=O)Cc2cc3c(CN(C)C)c(O)ccc3nc2-1.Cl [Topotecan HCl] | 38 ± 13 |  | 35.2 ± 10 | 51.9 | 54.7 ± 1.9 | 69.1 | 42 ± 7.3 | 43.7 ± 2.5 | 65.4 | 93.4 | 41.7 | 82.1 ± 9.8 | 49.6 |
| COC(c1ccccc1)(c1ccccc1)C(Oc1nc(C)cc(C)n1)C(=O)O (configuration not stated) [Ambrisentan] | 79.8 ± 52 | 128 | 92.8 ± 15 | 84 | 94.1 ± 1.8 | 106 | 74.7 ± 11 | 107 ± 16 |  |  |  |  |  |
| CN1CCN(CCCN2c3ccccc3Sc3ccc(Cl)cc32)CC1 [Prochlorperazine] | 113 ± 3 | 118 | 98.8 ± 8.7 | 91.1 | 128 ± 17 | 92.1 | 63.7 ± 7.7 | 74.7 ± 5 |  |  |  |  |  |
| CC1CCN(C(=O)CC#N)CC1N(C)c1ncnc2[nH]ccc12.O=C(O)CC(O)(CC(=O)O)C(=O)O (configuration not stated) | 188 ± 8.3 | 151 | 77.7 ± 1.5 | 115 | 104 ± 9.7 | 141 | 109 ± 21 | 87.9 ± 3 |  |  |  |  |  |
| CC(C)CC(NC(=O)C(CCc1ccccc1)NC(=O)CN1CCOCC1)C(=O)NC(Cc1ccccc1)C(=O)NC(CC(C)C)C(=O)C1(C)CO1 (configuration not stated) [Carfilzomib (PR-171)] | 32.3 ± 3.5 |  | 25.7 ± 4.7 | 55.9 | 32.9 ± 4.7 | 38.9 | 64.4 ± 11 | 26.4 ± 11 | 29.2 | 16.6 | 22.9 | 68.8 ± 2.6 | 43.9 |
| CCN(CCO)CCCOc1ccc2c(Nc3cc(CC(=O)Nc4cccc(F)c4)[nH]n3)ncnc2c1 [Barasertib (AZD1152-HQPA)] | 136 ± 22 | 118 | 79.2 ± 6.8 | 91.5 | 97.3 ± 5.7 | 143 | 107 ± 20 | 89.4 ± 4 |  |  |  | 131 ± 0.53 |  |
| CCOC(=O)C(CCc1ccccc1)NC(C)C(=O)N1C(C(=O)O)CC2CCCC21 (configuration not stated) [Ramipril] | 77.7 ± 49 | 129 | 86.7 ± 4.7 | 91.6 | 115 ± 14 | 106 | 87.6 ± 5.9 | 90.8 ± 9.4 |  |  |  | 99.772 ± 0.035 |  |
| Nc1ccc(S(=O)(=O)Nc2ccccn2)cc1 [Sulfapyridine] | 111.2 ± 0.17 | 131 | 101 ± 2.1 | 92.6 | 138 ± 15 | 147 | 113 ± 19 | 100 ± 0.64 |  |  |  | 120 ± 12 |  |
| Nc1ccc(S(N)(=O)=O)cc1 [Sulfanilamide] | 106 ± 25 | 127 | 97.7 ± 18 | 83.1 | 164 ± 9.1 | 120 | 94.6 ± 8.7 | 105 ± 7.5 |  |  |  | 140 ± 13 |  |
| O=C(O)CCNC(=O)c1ccccc1 [Betamipron] | 121 ± 22 | 105 | 87.5 ± 28 | 98.2 | 69.8 ± 10 | 98.9 | 99.9 ± 9.4 | 101 ± 11 |  |  |  | 108 ± 4.5 |  |
| CC1c2cccc(O)c2C(O)=C2C(=O)C3(O)C(O)=C(C(N)=O)C(=O)C(N(C)C)C3C(O)C21.Cl (configuration not stated) [Doxycycline hyclate] | 159 ± 22 | 109 | 94.8 ± 12 | 114 | 107 ± 5.1 | 134 | 111 ± 3.3 | 90.9 ± 9.3 |  |  |  | 173 ± 22 |  |
| Nc1nc(F)nc2c1ncn2C1OC(COP(=O)(O)O)C(O)C1O (configuration not stated) [Fludarabine Phosphate (Fludara)] | 101 ± 16 | 134 | 98.1 ± 17 | 124 | 98.8 ± 10 | 106 | 98.2 ± 4.5 | 127 ± 32 |  |  |  | 115 ± 13 |  |
| CC(=O)N=c1sc(S(N)(=O)=O)nn1C [Methazolamide] | 103 ± 7.7 | 114 | 92.5 ± 21 | 119 | 119 ± 9.3 | 122 | 93.9 ± 16 | 94.6 ± 3.6 |  |  |  | 97.7 ± 1.2 |  |
| CC(CN(C)C)CN1c2ccccc2CCc2ccccc21.O=C(O)/C=C\C(=O)O (configuration not stated) [Trimipramine (maleate)] | 99.2 ± 13 | 101 | 91.6 ± 9.4 | 69 | 92.2 ± 2.7 | 105 | 86.9 ± 1.5 | 77.6 ± 15 |  |  |  | 93.3 ± 1.9 |  |
| CCCCCCCCCC(=O)NC(Cc1c[nH]c2ccccc12)C(=O)NC(CC(N)=O)C(=O)NC(CC(=O)O)C(=O)NC1C(=O)NCC(=O)NC(CCCN)C(=O)NC(CC(=O)O)C(=O)NC(C)C(=O)NC(CC(=O)O)C(=O)NCC(=O)NC(CO)C(=O)NC(C(C)CC(=O)O)C(=O)NC(CC(=O)c2ccccc2N)C(=O)OC1C (configuration not stated) [Daptomycin] | 142 ± 4.9 | 141 | 128 ± 9.9 | 113 | 163 ± 89 | 111 | 118 ± 18 | 103 ± 28 |  |  |  | 162 ± 40 |  |
| CC12C=CC(=O)NC1CCC1C2CCC2(C)C(C(=O)Nc3cc(C(F)(F)F)ccc3C(F)(F)F)CCC12 (configuration not stated) [Dutasteride] | 129 ± 13 | 107 | 114 ± 15 | 92.4 | 123 ± 1.7 | 111 | 100 ± 4.5 | 90.3 ± 22 |  |  |  | 142 ± 12 |  |
| COc1cc2nc(N3CCN(C(=O)C4CCCO4)CC3)nc(N)c2cc1OC.Cl.O.O (configuration not stated) [Terazosin HCl] | 137 ± 8 | 116 | 110 ± 19 | 101 | 104 ± 2 | 123 | 85.8 ± 15 | 113 ± 5.9 |  |  |  | 114 ± 12 |  |
| COc1ccc(C2CNC(=O)C2)cc1OC1CCCC1 (stereo not drawn) [S- (+)-Rolipram] | 144 ± 9 | 152 | 94.4 ± 32 | 121 | 144 ± 31 | 136 | 99.5 ± 11 | 117.8 ± 0.47 |  |  |  | 134 ± 9.9 |  |
| CO[C@H]1/C=C/O[C@@]2(C)Oc3c(C)c(O)c4c(c3C2=O)C2=NC3(CCN(CC(C)C)CC3)NC2=C(NC(=O)/C(C)=C\C=C\[C@H](C)[C@H](O)[C@@H](C)[C@@H](O)[C@@H](C)[C@H](OC(C)=O)[C@@H]1C)C4=O [Rifabutin] | 56.1 ± 34 | 116 | 57.3 ± 27 | 83.2 | 113 ± 16 | 121 | 81.2 ± 1.8 | 79.1 ± 27 |  |  |  | 143 ± 7.7 |  |
| C[N+](C)(C)CC(O)CC(=O)O.[Cl-] (racemic) [DL-Carnitine HCl] | 111 ± 35 | 112 | 120 ± 37 | 101 | 113 ± 5.4 | 147 | 102 ± 13 | 114 ± 25 |  |  |  | 132 ± 11 |  |
| O=C([C@H](CCC/N=C(N)/N)NS(=O)(C1=C2NC[C@H](C)CC2=CC=C1)=O)N3[C@@H](C(O)=O)C[C@H](C)CC3 [Argatroban] | 116 ± 7.1 | 130 | 98 ± 6.5 | 116 | 95.2 ± 6 | 96.6 | 80.3 ± 7.5 | 98.9 ± 18 |  |  |  | 132 ± 14 |  |
| CO/N=C(\C(=O)N[C@@H]1C(=O)N2C(C(=O)O)=C(CSc3nc(=O)c(O)nn3C)CS[C@H]12)c1csc(N)n1 [Ceftriaxone Sodium Trihydrate] | 148 ± 45 | 111 | 98.6 ± 26 | 101 | 77.6 ± 1.9 | 125 | 106 ± 1.4 | 130 ± 13 |  |  |  | 109 ± 2.1 |  |

— the supplement of paper PMC6992640
